Bioassay records from PubChem.
TSHR antagonist = blocks TSH signaling through the human TSH receptor | P16473 | TSHR-expressing cells, TSH-stimulated cAMP HTRF, 2 h; stronger effect = lower value | activity change, negative = inhibition, % at 11.5 µM | actives 0.2% (n = 330,000) | AID 504810;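 active = activity change below a set negative limit, meaning inhibition stronger than a set level, cut at about -70% in these data; inconclusive = activity change between two set negative limits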; note: % is set by controls: 0 for no effect and ±100 for the full control effect
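Competitive HTRF cAMP read-out (cryptate anti-cAMP antibody, cAMP-d2; 30 min, room temperature) in freshly harvested TSHR cells. Compounds added before TSH at EC80 (4nM final), followed by 2 hours' incubation at 37 deg C.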
D3 ag = agonists of human D3 dopamine receptor | P35462 | AID 652048 | D3R DiscoveRx beta-arrestin cells, luminescence, 90 min | actives 0.58% (n = 410,000) | max activation, %; in the data active = max activation above about 30%; note: 0% is about no effect
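Agonist-mode cell screen: cells plated at 1500/well and incubated overnight at 37 °C, then exposed to library compounds for 90 min at 37 °C. Detection reagent was added for 30–60 min at room temperature, and luminescence was read.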
B2AR arrestin = beta2AR (human) beta-arrestin recruitment activity; P07550; actives 0.02% (n = 330,000); Potency, µM (doses to about 46.1 µM), for the others: at the top dose activation, most hits filed as activators; AID 492947; beta-arrestin recruitment to beta2AR, cell-based reporter; active = well fitted activation curve with a large enough effect; inconclusive = small, poorly fitted or top-dose-only effect;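 note: potency is the fitted concentration of half-maximal effect; 0% = DMSO controls and full agonism = EC100 isoproterenol or metaproterenol; nearly all actives have a fitted effect of over 65% in size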
Target sequence (P07550 whole entry, looked up): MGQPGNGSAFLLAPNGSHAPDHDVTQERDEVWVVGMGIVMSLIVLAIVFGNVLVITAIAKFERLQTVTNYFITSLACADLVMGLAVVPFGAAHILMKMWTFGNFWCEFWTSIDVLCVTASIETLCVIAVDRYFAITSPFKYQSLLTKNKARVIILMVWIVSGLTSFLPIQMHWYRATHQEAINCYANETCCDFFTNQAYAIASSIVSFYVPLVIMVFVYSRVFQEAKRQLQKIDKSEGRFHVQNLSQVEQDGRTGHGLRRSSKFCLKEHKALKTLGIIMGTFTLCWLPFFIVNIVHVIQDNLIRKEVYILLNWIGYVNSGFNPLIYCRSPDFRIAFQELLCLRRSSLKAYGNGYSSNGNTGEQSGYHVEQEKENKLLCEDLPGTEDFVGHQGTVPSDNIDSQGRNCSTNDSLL
D3 antag = antagonists of human D3 dopamine receptor; max response, negative = inhibition, %; D3R cells, DiscoveRx beta-arrestin luminescence, antagonist mode; stronger effect = lower value; P35462; actives 2.5% (n = 360,000); in the data active = max response below about -50%; inconclusive = no clear call, values can overlap the other calls; note: % is set by controls: 0 for no effect and ±100 for the full control effect
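Cells expressing the human receptor were seeded at 1500 cells/well, incubated overnight at 37 degrees C in 5% CO2, then exposed to library compounds with dopamine controls for 90 minutes at 37 degrees C before luminescent detection.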
* hit, by the source's call; ? = inconclusive; / = no result given. In the library only some 2.9% were active in any assay of this set; here they are far more common.

SMILES | TSHR antagonist | D3 ag | B2AR arrestin | D3 antag
C=CCc1ccc(OCCCCNC(C)CC)c(OC)c1 (stereo not given) | 18 | -10 | -1% | -19
O=C(CNC1CCN(Cc2ccccc2)CC1)Nc1ccc(S(=O)(=O)N2CCCCC2)cc1 | -4 | -20 | 11% | -82*
Cc1ccc(CN2CCN(c3ccccc3)CC2)o1 | -12 | -5 | 0% | ?
Cc1cc(OCC(=O)Nc2ccc(N3CCN(C(=O)c4ccco4)CC3)cc2)cc(C)c1Cl | -38 | 55* | 0% | 53
Cc1cc(C(=O)NCCCN2CCN(c3cc(Cl)ccc3C)CC2)n(-c2ccccc2)n1 | -6 | -12 | 0% | -65*
CCC(c1nnnn1-c1ccc2c(c1)OCCO2)N1CCN(CCN2CCOCC2)CC1 (stereo not given) | / | -10 | / | -16
O=C(Cn1cnc2c(OCc3ccccc3)ncnc21)NCc1ccccn1 | 6 | 0 | 4% | -67*
Cc1ccccc1NC(=O)CCN1CCN(C/C=C/c2ccccc2)CC1 | 2 | 25 | 0% | -26
CCOc1ccc(N(Cc2cc3cc(C)ccc3[nH]c2=O)C(=O)c2cccc(Cl)c2)cc1 | / | 6 | / | /
Cc1nn2c(=O)cc(COC(=O)c3ccc(NC(=O)COc4ccc(Cl)cc4)cc3)nc2s1 | / | -6 | / | /
O=C(CCl)N(c1ccccc1)C1CCCCC1 | 16 | -11 | 0% | -65*
Cc1c(NC(=O)CN2C(=O)c3ccccc3S2(=O)=O)c(=O)n(-c2ccccc2)n1C | 3 | 9 | -1% | -55*
COc1ccc(-c2cc(C(=O)OCC(=O)c3cccc(OC)c3)c3cccc(Cl)c3n2)cc1 | / | -3 | / | /
COc1cc(C(C)=O)ccc1OCc1cn(CC(=O)c2ccc(O)cc2)nn1 | / | 3 | / | -72*
C[C@H](CO)N1C[C@H](C)[C@@H](CN(C)C(=O)NC2CCCCC2)Oc2c(NS(=O)(=O)c3ccccc3)cccc2C1=O | -10 | 1 | 0% | 0
COc1ccc(-n2cnc3cc(NS(=O)(=O)c4ccccc4)ccc32)cc1 | 17 | 5 | 5% | -87*
CC1=C(/C=C/C(C)=C/C=C/C(C)=C/C=C/C=C(C)/C=C/C=C(C)/C=C/C2=C(C)C[C@@H](O)CC2(C)C)C(C)(C)C[C@H](O)C1 | / | 6 | / | /
c1ccc(-c2csc(NNC3=NCCCCC3)n2)cc1 | 1 | -5 | 3% | -8
O=C(NCCc1ccc(Cl)cc1)c1cnc2sc(N3CCCCC3)nn2c1=O | / | 7 | / | /
CCOc1ccc(Sc2cc(C(=O)NC(C)CC)c3ccccc3n2)cc1 (stereo not given) | / | 3 | / | /
CCC(c1nnnn1-c1ccc2c(c1)OCCO2)N1CCN(c2ccc(OC)cc2)CC1 (stereo not given) | / | -9 | / | 4
CC1(c2nnc(-c3ccccc3)o2)CC(c2ccc([N+](=O)[O-])cc2)=NO1 (stereo not given) | / | 37* | / | 37
CC1CCN(C(=O)c2ncn(C)c2C(=O)N2CCC(C)CC2)CC1 | 24 | 13 | 0% | -51*
C=CCn1c2ccccc2c(=O)c2cc(C#Cc3cc(OC)cc(OC)c3)ccc21 | 7 | 50* | 0% | 51
CCc1ccc(-n2c(N3CCN(c4cccc(Cl)c4)CC3)nc3ccccc3c2=O)cc1 | / | -5 | / | /
SMILES | TSHR antagonist | D3 ag | B2AR arrestin | D3 antag
CN1CCN(C(c2cccc(Cl)c2)c2ccccc2Cl)CC1 (stereo not given) | 17 | -22 | -1% | -81*
O=C(CSc1nnc(C2CC2)n1C1CC1)c1ccc(Br)s1 | / | 0 | 0% | -65*
COc1ccccc1CNCC(=O)Nc1cc(S(=O)(=O)N2CCCCCC2)ccc1Cl | 5 | 3 | 0% | -60*
COc1cc(C=C(C#N)c2ccc([N+](=O)[O-])cc2)ccc1O | / | -17 | / | -52*
COc1cc(C2NC(=O)NC(C)=C2C(=O)OCC2CCCO2)cc(OC)c1OC (stereo not given) | 21 | -3 | -1% | 3
Cc1ccc(C2NC(=O)NC3=C2CCc2ccccc23)cc1 (stereo not given) | 1 | 1 | -1% | -86*
Cc1ccccc1N1CCN(CCN2C(=O)CC(=C3c4ccccc4-c4ccccc43)C2=O)CC1 | / | -5 | / | -65*
O=C(NC(=S)Nc1ccc(-c2ccc(CO)o2)cc1)c1cccs1 | 2 | 20 | 0% | 26
COc1ccc(-n2nnnc2C(c2cc3ccccc3o2)N2CCN(C/C=C/c3ccccc3)CC2)cc1 (stereo not given) | / | -20 | / | -98*
CCc1ccc2c(c1)N(CC(C)CN(C)C)c1ccccc1S2 (stereo not given) | / | -20 | / | /
CN(CC(=O)Nc1cccc(F)c1)C(=O)/C=C/c1ccc(Br)s1 | 8 | -18 | 0% | -28
CCc1nc2c(OCC(=O)C(C)(C)C)cccn2c1N(C=O)CC(=O)N(C)C | / | -24 | / | -98*
COC(=O)c1c(-c2ccccc2)csc1N | / | 1 | / | 0
O=C(CC1N=C2c3ccccc3N=C(SCc3ccccc3F)N2C1=O)NCc1ccc2c(c1)OCO2 (stereo not given) | / | -25 | / | /
Cc1ccc(NC(=S)NCCC(c2ccccc2)c2ccccc2)c(C)c1 | -4 | -2 | 0% | -67*
CN1CCN(C(=S)c2cn(Cc3ccccc3)c3ccccc23)CC1 | -3 | -26 | 0% | ?
